Compound activity: PubChem, Broad Institute
Only a sample is shown.
aSyn 5UTR act: Activators working through SNCA 5'UTR binding (MLPCN); alpha-synuclein 5'UTR reporter, activators screen; AID 1814; 300,000 tested, 7.1% active; activity score, % (tested at 7.5 µM), hits read low; in the data active means activity score below about -60%
* hit, by the source's call.

SMILES	aSyn 5UTR act
CC(C)(C)c1cnnn1-c1ccc(/C=N/Nc2ccc([N+](=O)[O-])cc2)cc1	-95.4*
O=C(Nc1ccc2c(c1)OCCO2)N1CCN(Cc2ccccc2)CC1	-66.2*
COc1ccc(-n2cnc3cc(N)ccc32)cc1	-75.1*
[O-][n+]1onc2c3cc(-c4ccccc4)nnc3ccc21	-99.5*
CCOc1ccc(C(=O)Cc2cc(OC)c(OC)cc2[N+](=O)[O-])cc1	-80.5*
CCN(CC)c1ccc(/C=C2/SC(=O)N(C(C)C)C2=O)o1	-174.8*
NC(=O)c1ccsc1NC(=O)c1ccc(S(=O)(=O)N2CCCC2)cc1	-102.7*
CC(C)OC(=O)Cn1nnc2c(cnn2-c2ccccc2)c1=O	-97.6*
Cc1ccc(NC(=O)CSc2nc3ccccc3c3nc4ccccc4n23)cc1	110.3
CCN1C/C(=C/c2ccc(OC)c(O)c2)C(=O)/C(=C/c2ccc(OC)c(O)c2)C1	116.0
O=C(Nc1nc(=O)c2ccccc2s1)c1ccc(F)cc1	-264.2*
Oc1ccc(Cl)cc1-c1cc(-c2ccccc2)n[nH]1	-99.2*
COc1ccc(/C(C)=N/NC(=O)c2cccc(S(=O)(=O)N3CCCC3)c2)c(O)c1	77.6
CCC(=O)Oc1ccc(C(=O)Nc2ccc3c(c2)OCO3)cc1	-72.1*
N#CC(Cc1ccc(OC(F)F)cc1)c1nc2ccccc2[nH]1 (stereo not given)	-157.2*
O=C(Nc1ncccc1O)c1ccc2c(c1)OCO2	-207.3*
Cc1ccc2nc(Nc3nc(CSc4nc5ccccc5s4)cc(=O)[nH]3)nc(C)c2c1	61.3
COc1ccc(-c2nnc(SCc3ccccc3F)o2)cc1OC	-66.2*
Cc1ccc2nc(-c3ccc(NS(=O)(=O)c4ccc(F)cc4)cc3)sc2c1	-133.5*
CC(C)(C)NC(=S)Nc1ccc(Nc2ccccc2)cc1	-115.4*
NC1=NN=C(c2ccc3c(c2)OCCO3)CS1	56.8
Cc1ccc(OCc2nnc(N)s2)cc1C	-62.3*
CC(C)c1nc2sc3c(NCc4ccco4)ncnc3c2c2c1COC(C)(C)C2	71.0
CCc1nc(SCc2ccc(OCC(C)C)cc2)n[nH]1	-102.1*
CN(CC(=O)N1CCc2ccccc21)S(=O)(=O)c1cccs1	-129.8*
SMILES	aSyn 5UTR act
CC(=O)C1=C(C)NC(SCC(=O)c2ccccc2)=C(C#N)C1c1ccco1 (stereo not given)	-162.0*
Cc1ccc(C(=O)Nc2ccc3c(c2)OCO3)cc1NC(=O)c1ccco1	-70.8*
CC1CCN(c2oc(-c3ccccc3Cl)nc2C#N)CC1	-144.1*
O=C(CSc1nc2ccsc2c(=O)n1NC(=O)c1ccccc1)Nc1nccs1	-81.8*
C=CC(C)N1C(=O)S/C(=C\c2ccc(N3CCOCC3)cc2C)C1=O (stereo not given)	-119.6*
CCOc1ccc(N2Cc3ccccc3C2)cc1	-119.9*
Brc1ccc(Nc2nc(-c3cccnc3)cs2)cc1	-161.1*
CCCCCOc1ccc(NC(=O)C(=O)NCCCn2ccnc2)cc1	62.6
Cc1ccc(C2=NN3C(=O)c4ccccc4C3C2)cc1 (stereo not given)	-170.3*
COc1ccc(Cc2nc(-c3ccc(NC(=O)c4cccnc4)cc3)no2)cc1	75.1
COc1ccccc1OCCSc1nnnn1C1CCCCC1	-81.4*
CC(=O)N1CCn2c3ccc(C)cc3c3cccc1c32	-83.4*
CN(C(=O)/C=C/c1ccc([N+](=O)[O-])s1)c1ccccc1	-81.7*
COc1cccc(/C=C2\CCC(C3CCCC3)C2=O)c1 (stereo not given)	-98.8*
O=C(CCc1ccccc1)Nc1ccc(Cl)cn1	-313.6*
Fc1cc(F)c2nc(N3CCCCC3)sc2c1	-98.2*
Fc1ccccc1/C=N/n1cc(-c2ccccc2)[nH]c1=S	-84.9*
CCOc1ccc(NC(=O)c2cccs2)c([N+](=O)[O-])c1	-219.1*
CCOC(=O)N1CCN(C(=O)c2ccc3nc(N4CCC(C)CC4)sc3c2)CC1	-123.6*
O=C(N/N=C/c1ccccn1)c1cc(-c2ccc3ccccc3c2)n[nH]1	-160.9*
CCN1CCCC1CNC(=O)c1ccc2c(c1)NC(=O)/C(=C\c1ccc(C)cc1)S2 (stereo not given)	74.1
O=C(Nc1cccc(F)c1)N1CC=C(c2ccc(Cl)cc2)CC1	-109.8*
O=C(Nc1cccc(F)c1)Nc1ccccn1	-152.7*
COc1ccc(-c2nn(-c3ccccc3)cc2/C=N/NC(=O)c2ccc(Br)o2)cc1	-97.5*
Cc1ccc(-c2csc3nc(-c4ccncc4)[nH]c(=O)c23)cc1	-86.1*
SMILES	aSyn 5UTR act
CCc1cccc(NC(=O)c2ccc3c(=O)n4c(nc3c2)CCCCC4)c1	-127.4*
CC(C)(C)SCCNC(=O)Nc1ccccc1	-87.0*
CC1CCc2c(nc3ncnn3c2NCCc2ccccc2F)C1 (stereo not given)	-69.5*
COc1cc(C(=O)/C=C/c2cccnc2)ccc1O	-106.7*
Cc1ccc(NC(=S)/C(=C(\[O-])c2ccc(F)cc2)[n+]2ccccc2)cc1	-90.4*
COc1ccc2c(c1)c1nnc(SC)nc1n2C	-68.2*
CCC1CCCCN1CCCNC(=O)Cn1c2ccccc2c2nc(=O)cc(C)n21 (stereo not given)	-138.9*
Cc1ccnc(NC(=S)NC(=O)c2cncc(Br)c2)c1	-81.0*
O=c1[nH]nc(Cc2ccc3ccccc3n2)c2ccccc12	-70.8*
CCOc1ccc(OCc2ccc(C(=O)OCc3ccccn3)o2)cc1	-63.8*
N/C(Cc1nc(-c2ccc(Cl)cc2)cs1)=N/O	-67.3*
COc1ccc(N2CCN(C(=O)C3(C)CC3(Cl)Cl)CC2)cc1 (stereo not given)	-82.1*
CCOc1cccc(C(=O)Nc2nccs2)c1	-172.7*
c1ccc(Nc2nc(-c3ccccn3)cs2)cc1	-145.1*
Cn1c(SCC(=O)NCC2CCCO2)ncc(C(=O)Nc2ccc(Cl)cc2)c1=O (stereo not given)	-71.8*
CCN(CC)CCn1c2ccccc2c2nc3ccccc3nc21	-212.7*
Cc1ccnc2nc(C(=O)Nc3cc(Cl)ccc3N3CCOCC3)nn12	-77.0*
Cc1cc(C)nc(NC(=S)Nc2ccc(F)cc2F)c1	-62.5*
COc1ccc(Br)cc1C(=O)Nc1cc(C)cc(C)c1	-61.9*
CN1CCN(S(=O)(=O)c2cccc(C(=O)Nc3sc4c(c3-c3nc5ccccc5[nH]3)CCCC4)c2)CC1	-108.5*
Cc1ccc(CNC(=O)NCc2ccccc2)cc1	-63.1*
CC(C)(C)n1ncc2c(=O)n(CC(=O)c3ccccc3)cnc21	-106.7*
Cc1ccc(C(=O)Nc2nccs2)cc1	-124.0*
CCOC(=O)c1ccc(N/C=C\C(=O)c2cccc(OC)c2)cc1	-131.3*
O=C1CSC(c2ccc(F)cc2)N1c1nc2ccccc2s1 (stereo not given)	-91.3*
SMILES	aSyn 5UTR act
O=C(NCCc1ccccc1)c1ccccc1C(=O)NCCc1ccccc1	-113.1*
O=C(Cn1cc(C(F)(F)F)cc(Cl)c1=O)NCc1ccc(F)cc1	-81.2*
CC1(C)CC(=O)C=C(c2ccc3[nH]ccc3c2)C1	-65.2*
CS(=O)(=O)Nc1cccc(-c2cnc3ccccc3n2)c1	-153.0*
COC(=O)C1CCN(C(=O)/C=C/c2ccccc2)CC1	-134.7*
O=[N+]([O-])c1cccc(-c2nc(-c3ccccc3)no2)c1	-133.9*
O=C(N/N=C/c1ccc(Br)s1)c1ccc([N+](=O)[O-])cc1	84.4
Cc1ccc(Cn2nnnc2CN2CCC(c3nc4ccc(Cl)cc4[nH]3)CC2)cc1	78.3
CCOc1ccc(Nc2nc(N)nc(CCl)n2)cc1	96.0
O=C(N/N=C/c1cccc(F)c1)c1ccc(Cl)cc1	-149.9*
